An excerpt weighted towards active compounds, which were near 6.8% of everything screened.
OTUD3 block – human OTUD3 deubiquitinase inhibition | 47,000 compounds, 0.7% hits | purified OTUD3, Ub-rhodamine fluorescence, 2 h | inhibition, % at 25 µM | AID 1645858
USP10 block – human USP10 deubiquitinase inhibition. Q14694. purified USP10, Ub-rhodamine fluorescence, 60 min. inhibition, % at 20 µM. 47,000 compounds, 1.1% hits. AID 1645856
USP7 block – inhibitors of human USP7 deubiquitinase | Q93009 | purified USP7, Ub-rhodamine cleavage fluorescence | inhibition, % at 20 µM | 47,000 compounds, 0.3% hits | AID 1645854
USP8 inh – human USP8 deubiquitinase inhibition; P40818; purified USP8, Ub-rhodamine cleavage fluorescence, 30 min; inhibition, % at 20 µM; 47,000 compounds, 4.2% hits
UCHL1 block – blocks human UCHL1 ubiquitin-rhodamine cleavage; P09936; purified UCHL1, Ub-rhodamine cleavage fluorescence; inhibition, % at 20 µM; 47,000 compounds, 0.2% hits; AID 1645859
USP28 block – blocks human USP28 ubiquitin-rhodamine cleavage; Q96RU2; purified USP28, Ub-rhodamine cleavage fluorescence, 30 min; inhibition, % at 25 µM; 47,000 compounds, 3% hits; AID 1645857
An asterisk follows results filed as active. No stated cut-off is given here; in the data, active means inhibition above about 30%; inactive means the rest.

For O=C1c2ccccc2-c2nnc(-c3ccncc3)cc21 the results were OTUD3 block 16, USP10 block 7, USP7 block -1, USP8 inh 95*, UCHL1 block 16 and USP28 block 13.
Screening COc1ccc(NC(=O)C2CCN(c3cncnc3N(C)C)CC2)cc1OC returned OTUD3 block -2, USP10 block -2, USP7 block -5, USP8 inh -11, UCHL1 block -3 and USP28 block 72*.
Screening CC(c1ccccc1)c1nc(-c2ccc(=O)[nH]c2)no1 (centres undefined) returned OTUD3 block 1, USP10 block -1, USP7 block -5, USP8 inh 10, UCHL1 block -1 and USP28 block 61*.
`Cc1ccccc1OCc1nnc(SCC(=O)c2ccc(C#N)cc2)n1C` gave OTUD3 block 0, USP10 block 3, USP7 block 2, USP8 inh -3, UCHL1 block 0 and USP28 block 0.
Screening CC(=O)c1ccc(N2CCN(S(=O)(=O)c3cc4c(cc3C)NC(=O)CO4)CC2)cc1 returned OTUD3 block 14, USP10 block 8, USP7 block 9, USP8 inh 29, UCHL1 block 8 and USP28 block 32*.
`COc1ccc(-n2c(-c3ccccc3)cn3c(-c4ccccc4)c(-c4ccccc4)nc23)cc1` gave OTUD3 block 27, USP10 block 5, USP7 block 1, USP8 inh 80*, UCHL1 block 3 and USP28 block 23.
`Clc1ccc2oc(-c3cccs3)nc2c1` gave OTUD3 block -2, USP10 block 5, USP7 block -32, USP8 inh 2, UCHL1 block -1 and USP28 block 4.
`O=C(Cn1cnc2sc3c(c2c1=O)CCC3)NCCC1=CCCCC1` gave OTUD3 block 8, USP10 block 8, USP7 block 11, USP8 inh 78*, UCHL1 block -1 and USP28 block 6.
For Cc1ccc(-n2ncc3c(O)c(C(=O)Nc4ccccc4F)c(=O)[nH]c32)cc1 the results were OTUD3 block 14, USP10 block 18, USP7 block -14, USP8 inh 83*, UCHL1 block 2 and USP28 block 11.
Cc1cccc(C)c1NC(=O)CN1C(=O)CC(c2ccccc2)=Nc2ccccc21 was read as OTUD3 block 0, USP10 block 39*, USP7 block 3, USP8 inh -11, UCHL1 block -3 and USP28 block -13.
Screening Fc1cccc(-c2cc(CN3CCN(c4ncccn4)CC3)[nH]n2)c1 returned OTUD3 block -11, USP10 block -1, USP7 block -8, USP8 inh -32, UCHL1 block -3 and USP28 block -8.
`Cc1c(Cl)ccc2c(=O)c3c([nH]c12)CCN(CC(=O)NCc1ccc2c(c1)OCO2)C3` gave OTUD3 block 29, USP10 block -15, USP7 block -163, USP8 inh 46*, UCHL1 block -165 and USP28 block 32*.
For CC(=O)c1ccc(NC(=O)C2CCN(c3cncnc3N3CCCC3)CC2)cc1 the results were OTUD3 block -8, USP10 block 1, USP7 block -12, USP8 inh -3, UCHL1 block 1 and USP28 block 89*.
For CC1(C(=O)NCc2ccccc2)Cn2c(cc3ccccc32)C(=O)N1Cc1ccccc1 (centres undefined) the results were OTUD3 block 15, USP10 block 16, USP7 block 7, USP8 inh -162, UCHL1 block 3 and USP28 block 23.
O=C(COc1ccccc1)Nc1cc(-c2ccc(F)c(F)c2)no1 was read as OTUD3 block -5, USP10 block 19, USP7 block 15, USP8 inh 11 and UCHL1 block 0.
Screening Cn1cc(NC(=O)Nc2cccc(C(F)(F)F)c2)c2ccccc2c1=O returned OTUD3 block 88*, USP10 block 68*, USP7 block -34, USP8 inh 97*, UCHL1 block 27 and USP28 block 61*.
For O=C(Nc1cnc(N2CCOCC2)nc1)c1ccc(Cl)cc1 the results were OTUD3 block 15, USP10 block -4, USP7 block -3, USP8 inh 19, UCHL1 block -3 and USP28 block 25.
Screening N#C/C(=C\c1ccc(OCc2cccc(C(=O)O)c2)cc1)c1ccc(F)cc1 returned OTUD3 block 8, USP10 block 77*, USP7 block 31*, USP8 inh 59*, UCHL1 block 5 and USP28 block 29.
For CC[C@@H](C(=O)[C@@H](C)[C@@H](O)[C@H](C)CCc1ccc(C)c(O)c1C(=O)O)[C@@H]1O[C@](CC)([C@H]2CC[C@](O)(CC)[C@H](C)O2)C[C@@H]1C the results were OTUD3 block 13, USP10 block 60*, USP7 block 23, USP8 inh 16, UCHL1 block 2 and USP28 block 29.
For O=S(=O)(c1ccccc1)c1nnn2c1nc(Nc1ccc(F)cc1)c1ccccc12 the results were OTUD3 block 6, USP10 block 10, USP7 block 8, USP8 inh 52*, UCHL1 block 2 and USP28 block 0.
Screening c1ccc(-c2nnc3ccc(SCc4ccccn4)nn23)cc1 returned OTUD3 block 16, USP10 block 5, USP7 block 2, USP8 inh -133, UCHL1 block 0 and USP28 block 31*.
O=C(Cn1c(=O)[nH]c2ccccc2c1=O)NC1CC1 was read as OTUD3 block 7, USP10 block 0, USP7 block 2, USP8 inh 0, UCHL1 block 0 and USP28 block 7.
Screening NC(=O)c1ccc(NC(=O)Cc2cc(-c3ccc(F)cc3)on2)cc1 returned OTUD3 block -19, USP10 block -4, USP7 block 1, USP8 inh -8, UCHL1 block -8 and USP28 block -8.
COc1ccc(CC(=O)Nc2cc(F)c3nc(N4CCOCC4)ccc3c2)cc1 was read as OTUD3 block -6, USP10 block 3, USP7 block 1, USP8 inh 49*, UCHL1 block -3 and USP28 block -18.
Screening O=C(Nc1nnc(C2CCCCC2)s1)c1cc(F)ccc1-n1cnnn1 returned OTUD3 block 4, USP10 block 1, USP7 block 2, USP8 inh 10, UCHL1 block 0 and USP28 block 4.
CC1CCCCN1CCCNC(=O)c1ccc(N2CCc3ccccc32)s1 (centres undefined) was read as OTUD3 block 19, USP10 block -3, USP7 block 3, USP8 inh 11, UCHL1 block 4 and USP28 block 56*.
For COc1ccc(N(C)S(=O)(=O)c2ccc(Cl)c(C(=O)Nc3cccc(C(C)=O)c3)c2)cc1 the results were OTUD3 block -27, USP10 block -9, USP7 block -4, USP8 inh 0, UCHL1 block 2 and USP28 block 28.

From PubChem BioAssay
